# Screening results (PubChem BioAssay)
# APOBEC3G inh – APOBEC3G DNA deaminase inhibitors, primary screen, biochemical, fluorescence, single-stranded DNA substrate, uHTS; recombinant A3G, ssDNA deamination FAM/TAMRA fluorescence; inhibition, % at 20 µM; actives 0.28% (n = 330,000);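 active = inhibition of at least 40% at 20 µM, with no more than 30% in the related APOBEC3A deaminase screen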
# Target sequence (Q9HC16 whole entry, looked up): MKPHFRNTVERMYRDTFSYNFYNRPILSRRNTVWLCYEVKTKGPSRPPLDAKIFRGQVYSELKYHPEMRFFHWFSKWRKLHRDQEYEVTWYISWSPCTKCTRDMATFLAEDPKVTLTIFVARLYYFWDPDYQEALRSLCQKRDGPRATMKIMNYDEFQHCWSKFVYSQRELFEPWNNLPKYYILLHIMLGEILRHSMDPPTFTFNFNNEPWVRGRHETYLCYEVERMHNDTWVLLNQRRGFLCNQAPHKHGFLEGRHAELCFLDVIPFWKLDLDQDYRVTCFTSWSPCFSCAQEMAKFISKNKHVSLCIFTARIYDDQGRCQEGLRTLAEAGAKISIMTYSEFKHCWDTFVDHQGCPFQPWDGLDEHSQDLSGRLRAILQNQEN
# M18AAP inhibitor – PfM18AAP inhibitors, malaria aminopeptidase, primary screen, biochemical, QFRET, recombinant enzyme | H-Glu-NHMec fluorogenic cleavage | actives 1.2% (n = 290,000) | inhibition, % at 7.35 µM;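 active = inhibition above the campaign mean inhibition over all tested compounds plus 3 SD, cut at about 28% in these data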
# PfGluPho inh – PfG6PD enzyme inhibitors, primary screen, biochemical, fluorescence intensity, uHTS. PfGluPho enzyme, NADPH resazurin-diaphorase fluorescence. inhibition, % at 20 µM. actives 0.78% (n = 350,000). AID 504690, 2011;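 active = inhibition reaching at least a set limit at 20 µM in the primary screen, cut at about 59% in these data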
# CR mimetic SO – reduction of superoxide in aged yeast, primary screen, HTS. S. cerevisiae aged cells, superoxide DHE fluorescence; hits give low values. superoxide response (% of plate mean), % at 10 µM. actives 0.18% (n = 330,000). AID 2690, 2010;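 active = superoxide response under a set limit, about three screen SD below normal, cut at about 65% in these data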;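 also: yeast aged for seven days with compound at 30 °C before DHE staining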
# A3A deaminase – APOBEC3A ssDNA deaminase inhibitors, primary screen, selectivity assay for APOBEC3G inhibitor project, biochemical, FAM/TAMRA oligo cleavage fluorescence | AID 493011, 2011 | inhibition, % at 20 µM | actives 0.41% (n = 330,000) | recombinant A3A, FAM/TAMRA ssDNA deamination fluorescence;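 active = at least 40% inhibition at 20 µM here, with at most 30% in a related deaminase screen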
# Target sequence (P31941 whole entry, looked up): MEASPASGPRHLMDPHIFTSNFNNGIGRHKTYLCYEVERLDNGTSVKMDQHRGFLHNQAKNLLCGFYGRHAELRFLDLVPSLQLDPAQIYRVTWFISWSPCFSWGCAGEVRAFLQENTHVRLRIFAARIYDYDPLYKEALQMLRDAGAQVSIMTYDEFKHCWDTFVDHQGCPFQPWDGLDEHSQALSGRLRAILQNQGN
# Hits are given with their value; . = inactive; / = no result shown. Shown are actives, neighbours in structure and some others; about 2.4% of the full set was active somewhere.
SMILES,APOBEC3G inh,M18AAP inhibitor,PfGluPho inh,CR mimetic SO,A3A deaminase
COc1cc(C(=O)Nc2sc3c(c2C(=O)O)CCC3)cc(OC)c1OC,.,.,.,.,.
O=[N+]([O-])c1ccc(NNC(=S)Nc2ccc(F)cc2)cc1,.,28.7,.,.,.
O=C1OC(/C(=C\NCc2ccccc2)[N+](=O)[O-])c2ccccc21 (stereo unspecified),.,.,.,.,.
CCCCCCN1C[C@H](O)[C@@H](n2cc(C3CC3)nn2)C[C@@H]1c1ccc(OC)cc1,/,/,.,/,/
Clc1ccc(N=c2ssnc2Cl)cc1,76,.,.,.,.
CN(NC(=S)Nc1ccc(OC(F)F)cc1)C(=S)Nc1ccc(OC(F)F)cc1,.,.,.,.,.
COc1cccc(CN2CCNC(=O)C2CC(=O)N(C)CCC2CCOCC2)c1OC (stereo unspecified),.,.,.,.,.
C(=N\Nc1nc2ccccc2[nH]1)/c1ccc2c(c1)OCO2,/,29.5,.,/,/
Cc1ccc(Nc2ccc(NCc3ccccc3)nn2)cc1C,.,.,.,.,.
O=C1CSC(=S)N1c1cccc(Br)c1,.,30,.,.,.
O=C(Nc1ccc(N2CCCC2)cc1)C(Cl)c1ccccc1 (stereo unspecified),.,.,88,.,.
O=c1ccn(C2CCCO2)c(=O)[nH]1 (stereo unspecified),/,/,.,/,/
N#Cc1c(NC(=O)CCC(=O)O)sc2c1CCCC2,.,.,.,.,.
Cc1ccc(C(C(=O)NC(C)(C)C)N(Cc2cccs2)C(=O)c2ccc3c(c2)OCCO3)cc1 (stereo unspecified),.,.,.,.,.
O=c1cc(-c2ccccc2)nc2cc(-c3ccco3)[nH]n12,.,.,.,63,.
CCCCn1c(N)c(N(CC(C)C)C(=O)c2cc3ccccc3cc2OC)c(=O)[nH]c1=O,/,/,.,/,/
CC(C)(C)n1nnnc1C(c1ccncc1)N1CCN(c2ccc(O)cc2)CC1 (stereo unspecified),.,30,.,.,.
CC(=O)c1ccc(NC(=O)c2ccc3nc(-c4ccco4)c(-c4ccco4)nc3c2)cc1,.,.,78,.,.
O=S(=O)(Nc1ncn[nH]1)c1ccc(Cl)cc1,.,58.7,.,.,.
COc1cc(CNn2cn[nH]c2=S)cc(Cl)c1OCc1ccccc1,.,.,.,.,.
CCOc1cc(-c2sc(Nc3ccccc3)n[n+]2C)ccc1OC,.,.,.,.,.
CCn1c(=S)sc2c(=O)n(-c3ccccc3)c(=S)[nH]c21,.,.,.,.,.
COc1ccccc1NS(=O)(=O)c1cccc(C(=O)N/N=C(\C)c2ccc(-n3ccnc3)cc2)c1,.,30,.,.,.
CN1CCN(C(=O)c2ccc3c(c2)S(=O)(=O)c2ccccc2C3=O)CC1,.,.,.,.,.
COc1ccc(C(C#N)CC(=O)c2ccc(OC)c(OCc3ccccc3)c2)cc1OC (stereo unspecified),/,/,.,/,/
SMILES,APOBEC3G inh,M18AAP inhibitor,PfGluPho inh,CR mimetic SO,A3A deaminase
Clc1ccc(CNc2ccc(CNc3ncn[nH]3)cc2)c(Cl)c1,.,28.4,.,.,.
CCC(C)c1ccc(S(=O)(=O)N2CCN(C(=O)CN3C(=O)NC(C)(C4CC4)C3=O)CC2)cc1 (stereo unspecified),/,/,.,/,/
C=C1C(C(=O)Nc2ccccc2)C1C(=O)Nc1ccccc1 (stereo unspecified),.,.,.,.,.
O=[N+]([O-])c1ccc2c(c1)N([O-])C1(CCCCC1)[N+]2=O,/,.,60,/,/
Cc1ccc(NC(=O)COC(=O)c2ccc(-n3cccn3)cc2)cc1C,.,/,.,.,.
CN1c2ccccc2C(C)(C)C12C=Nc1c(cc(N3CCOCC3)c3ccccc13)O2 (stereo unspecified),.,.,.,/,.
c1ccc(Nc2ncnc3sc4c(c23)CCC4)cc1,.,.,.,.,.
c1ccc(CNc2ncn[nH]2)cc1,/,/,.,/,/
Nc1cc(S(=O)(=O)N2CCCCC2)ccc1N1CCCCC1,.,/,.,.,.
Cc1cc(C)cc(N2C(=O)CC(Sc3ncn[nH]3)C2=O)c1 (stereo unspecified),41.0,.,.,.,.
O=C(OCc1ccccc1)N1CCC2CC1c1cc(-c3cc4ccccc4o3)ccc12 (stereo unspecified),/,/,.,/,/
O=C(NCCO)Nc1ccc2nc(-c3ccco3)c(-c3ccco3)nc2c1,.,37,/,.,.
C/C(=N/NS(=O)(=O)c1cc(C)ccc1C)c1ccncc1,.,31,.,.,.
Cc1ccc(NC(=O)NNC(=O)c2snnc2C)cc1,.,.,.,.,.
N#CCCn1nc(-c2ccccc2)c2ccccc2c1=O,.,.,.,.,.
CCCOC(=O)c1c(-c2ccc(C)cc2C)csc1NC(=O)C1C2CCC(O2)C1C(=O)O (stereo unspecified),.,30,.,.,.
Cc1ccccc1/C=N/Nc1nc2ccccc2c(=O)n1O,.,31,.,.,.
CC(=O)NNC(=S)NC(=O)c1ccccc1,.,48,.,.,.
S=C(Nc1ccc(N2CCOCC2)cc1)Nc1ccc2nc(-c3ccco3)c(-c3ccco3)nc2c1,.,44,.,.,.
COCCn1c(N)c(C(=O)NCC2CCCO2)c2nc3ccccc3nc21 (stereo unspecified),.,.,.,.,.
O=C(Cc1cccs1)NNC(=S)NC(=O)c1ccccc1,.,35,.,.,.
CCSc1nc(=S)cc(C)[nH]1,/,28,.,59,/
Nc1ccccc1NC(=O)CCn1c(=S)[nH]c2ccccc2c1=O,.,.,.,.,.
CC(=O)OC(C)C1C2=C(C(=O)CC1(C)O)C(=O)c1c(ccc(-c3ccc4c(c3O)C(=O)C3=C(C4=O)C(C(C)OC(C)=O)C(C)(O)CC3=O)c1O)C2=O (stereo unspecified),/,/,61.2,/,/
COC(=O)C1=C(C)NC(C)=C(C(=O)OC)C1c1ccccc1[N+](=O)[O-],.,.,75,.,.
SMILES,APOBEC3G inh,M18AAP inhibitor,PfGluPho inh,CR mimetic SO,A3A deaminase
O=C(NCSc1ccnc(SCNC(=O)c2ccccc2)n1)c1ccccc1,.,38.5,.,.,.
COc1ccc(C(=O)C(c2ccccc2)N2CCOCC2)cc1 (stereo unspecified),.,.,.,.,.
COc1ccc(OC)c(/C=N/NC(=O)CCc2ccc(O)c(O)c2)c1,.,31,.,.,.
CCOc1cc(C(c2c(C)[nH][nH]c2=O)c2c(C)[nH][nH]c2=O)cc(Br)c1OC,.,30,.,.,.
COc1cc2oc(-c3ccc(O)cc3)cc(=O)c2c(OC)c1O,.,33,.,/,.
CCOC(=O)Cc1csc(NC(=O)c2cccc(OC)c2)n1,.,.,.,.,.
O=S(=O)(CCN1C=CC(C(F)(F)F)=NCC1)c1ccc(Cl)cc1Cl,.,.,.,.,.
FC(F)(F)c1ccccc1/C=N/n1c(COc2ccccc2)n[nH]c1=S,.,28,.,.,.
Cc1c(C(=O)N2CCN(c3ccccn3)CC2)cccc1[N+](=O)[O-],.,.,.,.,.
c1ccc(CNc2ccc(CNc3ncn[nH]3)cc2)cc1,.,.,.,.,.
